In PubChem BioAssay one finds fold change permeability data, which are given here for 39 compounds.

Activity calls are given as the source filed them. Cut-off read from the data, not from the text of the source: active = fold change permeability below about 0.7 or above about 1.3; inactive = in between.

This test can be described thus: modulators of brain endothelial barrier permeability, primary screen, cell-based, FITC-avidin fluorescence, HTS (AID 1963498). Note: test concentration not given here. The note with it: actives lie on both sides.
As for `CC#CCOC(=O)c1c(C)nc2sc3c(c2c1N)CCC(O)C3` (centres undefined), the fold change permeability was 1.9 (active).
To `C[C@H](O)C(=O)C1=Nc2c(nc(N)[nH]c2=O)NC1` belongs 0.7 (active); to `CNC[C@H](O)c1ccc(O)c(O)c1`, 0.8 (inactive).
To `Nc1nc(OCc2ccccc2)c2[nH]cnc2n1` belongs 1 (inactive).
To `CCCCS(=N)(=O)CC[C@H](N)C(=O)O` (some centres undefined) belongs 0.9 (inactive); to `COCC(=O)O[C@]1(CCN(C)CCCc2nc3ccccc3[nH]2)CCc2cc(F)ccc2[C@@H]1C(C)C`, 1.5 (active); to `O=S(=O)(c1cccc2c(I)cccc12)N1CCCNCC1`, 0.9 (inactive).
As for `Cc1cc(Nc2cc(N3CCN(C)CC3)nc(Sc3ccc(NC(=O)C4CC4)cc3)n2)n[nH]1`, the fold change permeability is 1.6 (active).
With `COc1cc2c[n+](C)c3c4cc5c(cc4ccc3c2cc1OC)OCO5`, the fold change permeability was 1.1 (inactive).
To `Nc1nc2c(cnn2CCc2ccccc2)c2nc(-c3ccco3)nn12` belongs 0.7 (active).
For the compound `CCCn1c(=O)c2c(ncn2C)n(CCC)c1=O`, the fold change permeability is 1 (inactive).
With `CC(C)(CO)Cc1cc(C(C)(C)C)c(O)c(C(C)(C)C)c1`, the fold change permeability is 1.1 (inactive).
To `CN1Cc2c(N)cccc2C(c2ccccc2)C1` (centres undefined) belongs 1 (inactive).
To `COc1cc(CNC(=O)CCCCCCC(C)C)ccc1O` belongs 0.7 (active).
To `CCCCCCCCCC[Si](C)(C)CCC(=O)NC(Cc1ccc(C)cc1)c1ccccc1` (centres undefined) belongs 0.8 (inactive); to `Cc1ccc(C(=O)Nc2sc(Nc3ccccc3)nc2C(N)=O)cc1`, 1.3 (active); to `NS(=O)(=O)C#Cc1ccccc1`, 1.8 (active).
Turning to `CC(C)C(=O)Nc1ccc([N+](=O)[O-])c(C(F)(F)F)c1`, the fold change permeability was 1.2 (inactive).
Consider `CSc1ccccc1N1CCN(CCCCCC(=O)NC2CCCc3ccccc32)CC1` (centres undefined), for which the fold change permeability was 1.3 (active).
To `COc1ccccc1N1CCN(CC(O)COc2cccc3ccccc23)CC1` (centres undefined) belongs 0.8 (inactive); to `Cc1cccc(C)c1OCC(C)N` (centres undefined), 0.8 (inactive).
To `NNC(=O)CSc1nc2scc(-c3ccccc3)c2c(=O)n1-c1ccccc1` belongs 1.2 (inactive).
To `c1ccc(C2CN3CCSC3=N2)cc1` (centres undefined) belongs 1 (inactive).
As to `COc1ccc(S(=O)(=O)Nc2c(C)cc(C)cc2C)cc1`, the fold change permeability is 1.4 (active).
To `COc1ccc(CCN(C)CCc2ccc(OC)c(OC)c2)cc1OC` belongs 2 (active); to `NCCS(=O)(=O)O`, 0.8 (inactive).
To `CCCCc1ncc(/C=C(\Cc2cccs2)C(=O)O)n1Cc1ccc(C(=O)O)cc1` belongs 0.9 (inactive); to `NCCCC(N)(C(=O)O)C(F)F` (centres undefined), 0.8 (inactive); to `CC(C)C(=O)Nc1n[nH]c2cc(-c3cccc(NS(=O)(=O)C4CC4)c3)ccc12`, 1.2 (inactive).
To `CCCCS(=O)(=O)N[C@@H](Cc1ccc(OCCCCC2CCNCC2)cc1)C(=O)O` belongs 1.5 (active).
`CC(C)=CCC/C(C)=C/CC/C(C)=C/CSc1ccccc1C(=O)O`: the fold change permeability is 1.4 (active).
To `O=C(c1ccc(OCCCc2cnc[nH]2)cc1)C1CC1` belongs 1 (inactive); to `CN[C@H](CC(C)C)C(=O)N[C@H]1C(=O)N[C@@H](CC(N)=O)C(=O)N[C@H]2C(=O)N[C@H]3C(=O)N[C@H](C(=O)N[C@H](C(=O)O)c4cc(O)cc(O)c4-c4cc3ccc4O)[C@H](O)c3ccc(c(Cl)c3)Oc3cc2cc(c3O[C@@H]2O[C@H](CO)[C@@H](O)[C@H](O)[C@H]2O[C@H]2C[C@](C)(N)[C@H](O)[C@H](C)O2)Oc2ccc(cc2Cl)[C@H]1O`, 1.6 (active).
For `C[C@]12CC[C@@H]3c4ccc(O)cc4CC[C@H]3[C@@H]1CCC2=O`, the fold change permeability was 0.9 (inactive).
To `NC1(C(=O)O)CCCCC1` belongs 1 (inactive); to `O=c1[nH]ccc2c(O)cccc12`, 2.2 (active).
To `CN1[C@@H](CC(=O)c2ccccc2)CCC[C@H]1C[C@H](O)c1ccccc1` belongs 1.3 (active); to `CCCCCCCCCCCCCCSCC(=O)O`, 1.6 (active); to `NCc1c[nH]c(=S)n1[C@H]1CCc2c(F)cc(F)cc2C1`, 1.4 (active).
